# Results from publication PMC5540273 (PLoS ONE, 2017).
# Tests used:
# Conditions in all cases: concentration: 1 μM, replicates: in singlicate; n = 1
# DYRK1B = tested on: DYRK1B
# DYRK2 = tested on: DYRK2
# EGFR = tested on: EGFR
# EIF2AK1 = tested on: EIF2AK1
# EPHA1 = tested on: EPHA1
# EPHA2 = tested on: EPHA2
# EPHA3 = tested on: EPHA3
# EPHA4 = tested on: EPHA4
# EPHA5 = tested on: EPHA5
# EPHA6 = tested on: EPHA6
# EPHA7 = tested on: EPHA7
# EPHA8 = tested on: EPHA8
# EPHB1 = tested on: EPHB1
# EPHB2 = tested on: EPHB2
# EPHB3 = tested on: EPHB3
# EPHB4 = tested on: EPHB4
# EPHB6 = tested on: EPHB6
# ERBB2 = tested on: ERBB2
# ERBB3 = tested on: ERBB3
# ERBB4 = tested on: ERBB4
# 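Also: KINOMEscan kinase panel screen.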
SMILES,%Inh (DYRK1B),%Inh (DYRK2),%Inh (EGFR),%Inh (EIF2AK1),%Inh (EPHA1),%Inh (EPHA2),%Inh (EPHA3),%Inh (EPHA4),%Inh (EPHA5),%Inh (EPHA6),%Inh (EPHA7),%Inh (EPHA8),%Inh (EPHB1),%Inh (EPHB2),%Inh (EPHB3),%Inh (EPHB4),%Inh (EPHB6),%Inh (ERBB2),%Inh (ERBB3),%Inh (ERBB4)
N#CC1(c2cccc(C(=O)Nc3cccc(Oc4ccc5nc(NC(=O)C6CC6)sc5n4)c3)c2)CC1,1%,0%,36%,0%,76%,97.1%,50%,81%,89%,91.3%,0%,98.9%,95.8%,100%,50%,95.9%,99.5%,22%,0%,0%
Nc1ncc(-c2ccc3nccc(-c4ccncc4)c3c2)cc1S(=O)(=O)N1CCCCC1 [GSK1693850],2%,22%,1%,0%,0%,21%,22%,3%,0%,0%,3%,8%,0%,15%,0%,8%,43%,31%,0%,20%
Cc1ccc(C)c(NC(=O)Nc2ccc(C)c(-c3ccc(C(=O)Nc4ccncc4)cc3)c2)c1 [GSK1398473],25%,10%,35%,0%,0%,19%,0%,29%,15%,16%,3%,46%,23%,32%,12%,14%,0%,0%,0%,44%
O=C(Nc1n[nH]c2nc(-c3ccccc3O)ccc12)C1CC1 [SB-711880],56%,14%,27%,0%,0%,4%,30%,0%,5%,0%,58%,37%,0%,0%,0%,0%,53%,0%,0%,0%
COC(=O)Nc1nc2cc(Oc3ccc(NC(=O)Nc4cccc(SC)c4)cc3)ccc2[nH]1.Cl [GW697999],0%,7%,29%,0%,59%,88%,15%,64%,26%,92.6%,54%,96.8%,61%,70%,19%,70%,80%,32%,14%,35%
CN(C)CCOc1ccc(-c2cc(-c3ccc(Cl)c(O)c3)c(-c3ccncc3)[nH]2)cc1.Cl.Cl [SB-684387],30%,18%,38%,31%,51%,16%,19%,10%,0%,32%,2%,4%,10%,15%,15%,23%,34%,32%,23%,32%
CN(C)CCNS(=O)(=O)c1ccc(-c2ccnc3[nH]ccc23)cc1 [GSK977620],47%,64%,37%,0%,24%,14%,0%,0%,0%,0%,7%,3%,16%,0%,0%,0%,0%,0%,0%,30%
CC(C)(C)c1ccc(C(=O)Nc2cn3cc(-n4ccnc4)ccc3n2)cc1,94.8%,67%,9%,0%,0%,0%,16%,0%,0%,12%,0%,0%,3%,8%,0%,0%,2%,29%,8%,37%
CN(c1ccc2c(c1)nc(NCc1ccccc1)n2C)c1ccnc(Nc2ccc(CS(C)(=O)=O)cc2)n1.Cl [GW811603],0%,0%,0%,0%,0%,13%,27%,0%,10%,0%,20%,47%,0%,0%,0%,2%,87%,35%,28%,17%
N#Cc1cnc2cc(-c3cnc(CNCCN4CCOCC4)s3)ccc2c1Nc1ccc(Oc2ccccc2)cc1 [GW664114],5%,14%,98.1%,0%,8%,0%,10%,11%,0%,19%,0%,25%,0%,7%,10%,10%,21%,79%,100%,100%
